PV pol inh = poliovirus RNA polymerase inhibition | P03300 | % elongation, % (compound at 16.7 µg/mL) | poliovirus polymerase elongation, fluorescence polarization; active compounds read low | 150,000 tested, 0.66% active; in the data active means % elongation below about 90%
Mtb MbtI inh = inhibitors of Mycobacterium tuberculosis siderophore enzyme MbtI | purified MbtI enzyme, fluorescence intensity read-out | inhibition, % (no concentration beside the values) | P9WFX0 | 100,000 tested, 0.89% active; in the data active means inhibition mostly above about 56%, no sharp cut-off; inactive means mostly below about 77%
MenB inh = blocks the Mycobacterium tuberculosis MenB enzyme; inhibition, % (no concentration beside the values); 100,000 tested, 0.43% active; MenB enzyme assay, absorbance read-out; AID 540299; P9WNP5; in the data active means inhibition above about 21%, passing the limit was not always enough
Target sequence (P9WNP5 whole entry, looked up): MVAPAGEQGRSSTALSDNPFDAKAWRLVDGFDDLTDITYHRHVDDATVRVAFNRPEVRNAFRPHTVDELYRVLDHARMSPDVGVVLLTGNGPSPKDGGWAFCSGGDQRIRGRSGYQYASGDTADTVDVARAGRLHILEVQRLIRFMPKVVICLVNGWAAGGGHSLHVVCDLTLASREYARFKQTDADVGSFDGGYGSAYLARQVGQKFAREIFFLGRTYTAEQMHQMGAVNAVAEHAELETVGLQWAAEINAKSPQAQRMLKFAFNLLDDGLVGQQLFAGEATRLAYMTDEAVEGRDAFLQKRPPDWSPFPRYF
AID504770 = E. coli YBA685 growth inhibition, screen for V. cholerae RctB inhibitors | AID 504770 | 130,000 tested, 0.27% active | E. coli YBA685 rctB-dependent plasmid, OD600 growth, 3 h; active compounds read low | z-score (no concentration beside the values); in the data active means z-score below about -2, passing the limit was not always enough
Active calls of the source: *; nt = no result shown. Most compounds without a hit are left out; they make up all but 1.4% or so of the library.

SMILES | PV pol inh | Mtb MbtI inh | MenB inh | AID504770
CC(=O)Nc1ccc(OCC(O)CN2CCCC2)cc1 (stereo not drawn) | nt | nt | nt | 0.45
COc1ccc(-n2c(SCC(=O)Nc3ccc(C)cc3)nc3n[nH]c(C)c3c2=N)cc1 | nt | nt | nt | 0.2
Cc1ccc2onc(CC(=O)NCCC3=CCCCC3)c2c1 | 102 | -11 | 7 | -1
COc1cccc(C2C(C#N)=C(N)Oc3c2c(=O)n(C)c(=O)n3C)c1 (stereo not drawn) | 101 | -20 | -42 | -0.75
COc1nncc(-c2cnnc(SC)n2)n1 | 15* | nt | -23 | -2*
COc1cc2c(C(=O)N3CCN(c4ccccc4C)CC3)c(C)oc2cc1Br | 103 | 1 | 9 | 1.4
CCOc1ccc(NC(=O)Cc2cccc3c(S(=O)O)cccc23)cc1 | 102 | 65* | -22 | -1.1
S=c1sscc1-c1ccccc1 | 53* | nt | -77 | 0.45
O=C(CN1C(=O)c2ccccc2C1=O)c1ccc(Cl)cc1 | 6.0* | 15 | 13 | 0.35
Cc1nc(C(F)(F)F)ccc1C(=O)NCc1ccccc1 | nt | nt | nt | 1.1
CN1CCCN(Cn2nc3ccccn3c2=S)CC1 | 15* | 48 | -8 | 0.95
N#CC(C(=O)c1cc2ccccc2o1)c1nc2ccccc2s1 (stereo not drawn) | 101 | 5 | -26 | 0.7
c1ccc(-c2nnc3sc(-c4ccc5c(c4)OCO5)nn23)cc1 | 100 | 77 | -29 | 0.8
Cc1ccc(-c2nc3s/c(=C/c4cccs4)c(=O)n3n2)cc1 | nt | nt | nt | -0.05
CC(C)NC(=O)CSc1nc2ccccc2s1 | 105 | 30 | -31 | 1.8
O=C(O)CC1(O)c2ccccc2C(=O)N1Cc1ccccc1 (stereo not drawn) | 90* | nt | -37 | 1.6
CN=C(Nc1ccccc1OC)c1ccccc1 | 101 | 5 | -16 | 0.05
O=c1c(=NNc2nn[nH]n2)c(=O)c2ccccc12 | -20* | 16 | -474 | -1.4
Cc1n[nH]c(=S)n1CC1CCCO1 (stereo not drawn) | 103 | -6 | -16 | -0.1
CCN1C(=O)CC(OC(C)=O)C1=O (stereo not drawn) | 103 | 66* | -17 | 0.2
O=C1CSCC(=O)N1c1ccc2c(c1)OCO2 | nt | nt | nt | -0.3
COc1ccc(OC)c(-c2nnc3n(Cc4ccc(C)cc4)c(=O)c4ccccc4n23)c1 | 64* | nt | nt | nt
Cc1c(C(=O)Nc2ccncc2)oc2ccccc12 | 101 | -3 | 38* | 0.6
ONC=NCc1ccccc1OC(F)(F)F | 100 | 7 | 34* | -0.5
c1ccc(Nc2nc3c(ccc4ccccc43)s2)cc1 | 83* | nt | -19 | -0.55
SMILES | PV pol inh | Mtb MbtI inh | MenB inh | AID504770
COc1cc(CC(=O)Nc2cc(Cl)ccc2Sc2nncn2C)cc(OC)c1OC | 103 | 14 | -25 | 0.7
CC1=C/C(=N\OC(=O)Cc2ccccc2)C(C)=CC1=O | 104 | 3 | -135 | -1.1
Cc1ccccc1N1CCN(C(=O)c2c(C)oc3cc4c(C(=O)N5CCN(c6ccccc6C)CC5)c(C)oc4cc23)CC1 | 103 | -2 | 0 | -3.3*
C=CCN(CC=C)Cn1c(=S)oc2ccc(S(=O)(=O)Nc3ccc(OC)cc3)cc21 | 93 | 85* | -23 | 0.05
O=S1(=O)CCC(N/N=C/c2ccccc2O)C1 (stereo not drawn) | 20* | -2 | -28 | -0.55
N/C(=N\OC(=O)N1CCOCC1)c1ccccc1 | 100 | -3 | 8 | -2.7*
O=C(Nc1ccccc1)N1CCCCC1 | 101 | -9 | 2 | -0.85
Cc1cc(C)c2c(/N=N/N3CCCCCC3)[nH]nc2n1 | 101 | 1 | -21 | -4*
COc1ccc(-c2ccc(CNCCN3CCOCC3)o2)cc1Cl | 99 | 3 | 33* | -0.25
O=C(Nc1nc(SCc2ccc(Cl)cc2)n[nH]1)C1CC(=O)N(C2CCCC2)C1 (stereo not drawn) | 101 | 4 | -13 | -0.25
CCOC(=O)c1cc(C(N)=S)c(=O)[nH]c1O | 103 | 60 | 4 | 1.6
O=C1/C(=C/c2cccnc2)c2ccccc2N1c1ccccc1 | 96 | 21 | -23 | -0.2
N#Cc1c(N)c(C#N)c(-c2ccccc2)c2c1CCCC2 | 108 | nt | -7 | 1.4
O=C1C=C(Nc2ccc(F)c(C(F)(F)F)c2)c2ccccc2C1=O | 62* | nt | -4 | 2.5
OCC(O)C(O)C(O)C(O)c1nc2ccccc2[nH]1 (stereo not drawn) | 62* | -12 | -16 | -0.15
CC1=CC(=O)C(CCCCCC2=CC(=O)C(C)=CC2=O)=CC1=O | 103 | 95* | 7 | 1.3
C=CCn1cn[nH]c1=S | 101 | 61* | -7 | 0
CCOC(=O)CN1C(=O)S/C(=C/c2cc(OC)c(O)cc2Br)C1=O | 123 | -5 | -89 | 1.6
COc1cc(C(=O)Nc2c3c(nn2-c2ccc(F)cc2)CS(=O)(=O)C3)cc(OC)c1OC | 103 | 6 | -17 | -3.1*
COc1ccccc1-n1c(-c2ccccc2)cnc1SCC#N | 114 | 4 | -11 | 0.7
COC(=O)C1C(=O)CC(=O)CC1c1ccco1 (stereo not drawn) | 100 | 1 | 40* | 1.2
O=C1C=CC(=O)N1c1cc(C(F)(F)F)ccc1Cl | 101 | 98* | nt | 1.2
CCc1sc(-c2nnc(CSc3nnc(-c4ccncc4)n3C)o2)cc1C | 106 | -15 | -15 | 0.25
Cn1nc(-c2ccccc2F)c2cc(C(=O)NCc3ccc(F)cc3)sc21 | nt | nt | nt | -0.2
O=C(O)C1(c2ccccc2)CCC(Nc2ccccc2)C1 (stereo not drawn) | 69* | nt | -5 | -1
SMILES | PV pol inh | Mtb MbtI inh | MenB inh | AID504770
C=CCNC(=S)Nc1ccccc1 | 101 | 0 | -19 | -0.4
O=C(CN1CCCC1)Nc1cc(C(F)(F)F)cc(C(F)(F)F)c1 | nt | nt | nt | -0.1
O=C(CC(c1ccc(F)cc1)N1Cc2ccccc2C1=O)N1CCCCC1 (stereo not drawn) | 103 | -22 | -11 | 0.65
CCn1cc(C(=O)O)c(=O)c2cc(F)c(N3CCNC(C)C3)c(F)c21 (stereo not drawn) | 103 | 58 | 0 | -3.6*
COc1ccc2o/c(=N\O)c(C(N)=O)cc2c1 | 102 | 102* | -81 | 1.4
O=C(O)c1nccnc1C(=O)Nc1ccc(N2CCOCC2)cc1 | 101 | 5 | -10 | 1.5
CSc1nsc(SC)c1NC(=O)OCCc1ccccn1 | nt | nt | nt | 0.5
O=C(NC1=NCCS1)c1ccc(S(=O)(=O)N2CCCCCC2)cc1 | 105 | 8 | 7 | 0.45
COc1ccc(CCN=C=S)cc1 | 77* | 96* | -68 | -1.5
CC1=C(c2ccc(C(C)C)cc2)S(=O)(=O)N=C1N1CCC(C(=O)NCc2ccccc2)CC1 | 34* | nt | nt | nt
Cc1ccc2nc(-c3ccc(C)s3)c(Nc3ccc4c(c3)OCCO4)n2c1 | 84* | nt | nt | nt
CCOC(=O)N1CCN(CC2CCCCC2)CC1 | 100 | -24 | -6 | -1.6
CCOC(=O)c1c(C)oc2c1c(CN1CCN(CC)CC1)c(O)c1ccccc12 | nt | nt | nt | -0.1
